In ChEMBL document CHEMBL1201862, “PubChem BioAssay data set” (2004):
The whole screen tested about 400,000 compounds, of which about 2,100 (0.53%) were called active. Not shown: some 14% with an inconclusive outcome. How the calls were made is not given here. The sample as a whole holds a higher share of actives than the screen did.

Target: Ataxin-2 (Homo sapiens) (UniProt Q99700)
Assay: qHTS for Inhibitors of ATXN expression.
Type: functional

Ataxin-2 (Homo sapiens), sequence (Q99700 whole entry): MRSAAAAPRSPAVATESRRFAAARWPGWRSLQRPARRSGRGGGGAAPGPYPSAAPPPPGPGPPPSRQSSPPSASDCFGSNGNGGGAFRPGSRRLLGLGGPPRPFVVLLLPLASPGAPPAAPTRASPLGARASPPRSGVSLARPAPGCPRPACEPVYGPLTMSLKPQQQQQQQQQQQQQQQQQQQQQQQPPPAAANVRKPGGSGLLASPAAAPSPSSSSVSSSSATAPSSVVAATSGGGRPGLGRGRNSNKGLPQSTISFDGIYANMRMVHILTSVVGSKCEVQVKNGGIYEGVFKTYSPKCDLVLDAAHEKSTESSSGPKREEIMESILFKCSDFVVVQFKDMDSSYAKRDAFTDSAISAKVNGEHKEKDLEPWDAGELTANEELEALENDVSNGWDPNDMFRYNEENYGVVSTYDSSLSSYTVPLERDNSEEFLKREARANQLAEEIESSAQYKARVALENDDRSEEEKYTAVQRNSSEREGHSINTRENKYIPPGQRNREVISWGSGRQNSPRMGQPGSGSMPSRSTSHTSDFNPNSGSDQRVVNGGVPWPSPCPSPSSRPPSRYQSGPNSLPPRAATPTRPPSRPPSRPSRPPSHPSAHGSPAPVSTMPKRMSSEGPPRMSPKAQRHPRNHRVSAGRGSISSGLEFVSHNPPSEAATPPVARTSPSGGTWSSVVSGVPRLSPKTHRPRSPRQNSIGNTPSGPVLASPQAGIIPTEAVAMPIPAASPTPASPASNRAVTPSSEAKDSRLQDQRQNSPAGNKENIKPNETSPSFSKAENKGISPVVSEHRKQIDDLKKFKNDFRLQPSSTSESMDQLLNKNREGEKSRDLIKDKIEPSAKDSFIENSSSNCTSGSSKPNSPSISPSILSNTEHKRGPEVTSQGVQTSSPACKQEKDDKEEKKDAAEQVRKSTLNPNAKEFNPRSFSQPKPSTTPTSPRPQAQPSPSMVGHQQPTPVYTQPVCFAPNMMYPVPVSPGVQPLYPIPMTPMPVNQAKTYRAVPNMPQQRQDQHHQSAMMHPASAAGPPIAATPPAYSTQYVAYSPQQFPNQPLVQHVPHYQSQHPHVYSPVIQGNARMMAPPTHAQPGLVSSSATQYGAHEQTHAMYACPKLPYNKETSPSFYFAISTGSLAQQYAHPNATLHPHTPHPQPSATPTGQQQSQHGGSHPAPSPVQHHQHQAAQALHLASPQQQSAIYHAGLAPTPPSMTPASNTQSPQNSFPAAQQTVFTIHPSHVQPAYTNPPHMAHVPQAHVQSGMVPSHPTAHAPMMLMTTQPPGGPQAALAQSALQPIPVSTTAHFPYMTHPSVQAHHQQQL

Which Potency does the source give for `O=C(/C=C/c1ccc([N+](=O)[O-])cc1)c1ccccc(=O)c1O` here?
The Potency was 13.4 µM (active).

`COc1ccc2nc(Nc3ccccc3)sc2c1` was tested. Which Potency did it give?
Its Potency is “inactive”.

`NC(Cc1ccc(Cl)cc1)c1csc(Nc2ccc(C(=O)c3ccccc3)cc2)n1` (configuration not stated) was tested. Which Potency did it give?
Its Potency is 39.8 µM (active).

For `Cc1ccc(C)c(Oc2coc3cc(O)ccc3c2=O)c1`, which Potency is on record?
The Potency was “inactive”.

With `O=C(/C=C/c1cccc(Cl)c1)OCC(=O)c1ccc[nH]1` as the compound, how does the Potency read?
Its Potency is “inactive”.

Which Potency does the source give for `CCN1CCC(O)(/C=C/c2ccc(C(C)C)cc2)C(C(=O)/C=C/c2ccc(C(C)C)cc2)C1` (configuration not stated) here?
The Potency was 25.1 µM (active).

How did the Potency turn out when `CC1=NNC(=O)/C1=C\c1cn(-c2ccccc2)nc1-c1ccc(F)cc1` was run?
The Potency was 8.91 µM (active).

With `O=Cc1ccc(O)c2ncccc12` as the compound, how does the Potency read?
The Potency was “inactive”.

With `CCOc1ccccc1C(=O)NC(C(=O)NCc1ccc(F)cc1)C(C)C` (configuration not stated) as the compound, how does the Potency read?
Its Potency is “inactive”.

Which Potency does the source give for `Cc1ccc2[nH]c(CSc3nc(C)ccc3C#N)nc2c1` here?
The Potency was “inactive”.

`COC(=O)c1ccccc1SCC(=O)Nc1ccc(N2CCOCC2)cc1` was tested. Which Potency did it give?
Its Potency is “inactive”.

How did the Potency turn out when `Cc1cc(C(=O)CCl)c(C)n1CC1COc2ccccc2O1` (configuration not stated) was run?
The Potency was 26.7 µM (active).

`COc1ccc(C(=O)NN=C2CCCC2)cc1` was tested. Which Potency did it give?
Its Potency is “inactive”.

With `COc1ccccc1/C=C1\SC(=S)N(CCC(=O)NC2=NCCS2)C1=O` as the compound, how does the Potency read?
The Potency was “inactive”.

`CCOC(=O)c1c(C)[nH]c(C)c1C(=O)COC(=O)c1ccc([N+](=O)[O-])s1` was tested. Which Potency did it give?
Its Potency is “inactive”.

`O=C1NC[C@H](Cc2ccccc2)N(C[C@@H]2CCCN2C[C@H](Cc2ccccc2)N2C[C@H](Cc3ccccc3)N(CC3CCCCC3)C(=O)C2=O)C1=O` was tested. Which Potency did it give?
Its Potency is 39.8 µM (active).

For `CC1CCN(S(=O)(=O)c2ccc3nc(Nc4cccc(F)c4)ccc3c2)CC1`, which Potency is on record?
The Potency was 35.5 µM (active).

For `COc1ccc(-c2c(C)c3ccc(O)c(CN4CCC(C)CC4)c3oc2=O)cc1OC`, which Potency is on record?
The Potency was “inactive”.

With `CCC(C)Sc1cccc(-c2nc3cnccn3c2NC2CCCCC2)c1` (configuration not stated) as the compound, how does the Potency read?
Its Potency is “inactive”.

For `O=C(Nc1ccc(F)cc1)c1nc(S(=O)(=O)Cc2ccccc2)ncc1Cl`, which Potency is on record?
The Potency was 25.1 µM (active).

With `CCCCN1C(=O)C(O)(CC(=O)c2ccc(C)cc2C)c2cc(Br)ccc21` (configuration not stated) as the compound, how does the Potency read?
The Potency was 31.6 µM (active).

Which Potency does the source give for `FC(F)(F)c1cccc(NC(S)=NCc2ccc(Cl)cc2)c1` here?
The Potency was “inactive”.

For `COc1cc2nc(CN3CCN(S(=O)(=O)c4ccc(C)c(C)c4)CC3)nc(O)c2cc1OC`, which Potency is on record?
Its Potency is “inactive”.

With `COc1cc(/C=C/c2onc(C)c2[N+](=O)[O-])cc(OC)c1OC` as the compound, how does the Potency read?
Its Potency is “inactive”.

For `C=Cc1ccc(Cn2c(C(=O)O)c(CNCc3cccs3)c3ccc(C)cc32)cc1`, which Potency is on record?
Its Potency is 25.1 µM (active).

`CNc1snc(C)c1C(=O)OCC(=O)N(C)c1ccccc1` was tested. Which Potency did it give?
Its Potency is “inactive”.

For `COc1ccc(-c2[nH]c(-c3ccc(C)cc3)nc2SCC(=O)NCc2ccco2)cc1OC`, which Potency is on record?
Its Potency is “inactive”.
